Laboratory results as given in PubChem BioAssay (Tox21).
Records with an inconclusive call do not appear. Calls of active or inactive are those of the source. The call rests on the fitted dose curve.

Biological target: Muscarinic acetylcholine receptor M1 (Homo sapiens) (UniProt P11229)
Test: Cholinergic receptor muscarinic 1 (CHRM1) small molecule antagonists, cell-based qHTS assay (AID 1963588); further: nearly all actives have a fitted effect of over 40% in size
Settings: CHRM1-CHO antagonist mode, calcium flux fluorescence; series mostly up to 61.5 µM; activity, negative = inhibition: at the top concentration
Excerpt: National Center for Advancing Translational Sciences [NCATS]
Division of Preclinical Innovation [DPI]
U.S. Environmental Protection Agency [EPA]
National Institutes of Environmental Health Sciences [NIEHS]
National Toxicology Program [NTP]
U.S. Food and Drug Administration [FDA]
The CHRM1 is a muscarinic receptor. This receptor plays a crucial role in learning and memory processes and has long been identified as a promising therapeutic target for the improvement of cognitive decline in Alzheimer's disease (AD). The CHRM1-CHO cell line stably expressing human muscarinic acetylcholine receptor M1 (CHRM1) can be used for screening agonists and antagonists of interactions between CHRM1 and its ligands. The CHRM1-CHO Calcium Flux Assay is a homogeneous fluorescence-based assay for detecting the intracellular calcium level using FDSS kinetic plate reader system.
Tox21 Assay Protocol Summary:
CHRM1-CHO cells were dispensed at 1000 cells/3uL/well in 1536-well black-clear bottom plates using a Multidrop Dispenser. After the assay plates were incubated at a 37 C/5% CO2 incubator for 18 h, 3 uL of Dye Loading Buffer was transferred to the assay plate by a Flying Reagent Dispenser. The assay plates were incubated at 37 C for 1h. For antagonist mode, 23 nL of compounds dissolved in DMSO, positive controls or DMSO only was transferred to the assay plate by a pin tool. After 5 min incubation at room temperature, 1.5 uL of acetylcholine at 50nM was added to each well. The fluorescence intensity in the plates was measured using FDSS 7000EX kinetic plate reader for 3 min at 1 sec intervals. Each test compound was measured at 15 concentrations in three independent runs.
On the % scale 0 is the no-effect control and ±100 the full control effect; potency means the concentration at half of the fitted maximal effect.

Muscarinic acetylcholine receptor M1 (Homo sapiens), sequence (P11229 whole entry, looked up): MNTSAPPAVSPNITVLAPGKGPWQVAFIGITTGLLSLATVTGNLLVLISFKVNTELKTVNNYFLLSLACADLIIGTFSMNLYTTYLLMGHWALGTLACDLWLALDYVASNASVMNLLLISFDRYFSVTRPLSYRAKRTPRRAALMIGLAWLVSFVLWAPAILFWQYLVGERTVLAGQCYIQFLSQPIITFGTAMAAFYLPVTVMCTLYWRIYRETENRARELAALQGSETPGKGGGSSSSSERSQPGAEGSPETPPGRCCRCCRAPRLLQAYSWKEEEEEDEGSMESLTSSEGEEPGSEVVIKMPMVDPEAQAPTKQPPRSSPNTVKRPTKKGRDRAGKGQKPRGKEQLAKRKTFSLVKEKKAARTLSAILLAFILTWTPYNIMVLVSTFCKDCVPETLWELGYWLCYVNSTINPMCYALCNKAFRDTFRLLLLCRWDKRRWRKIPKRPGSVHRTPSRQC

Row | SMILES | activity, negative = inhibition | Potency
1 | C[N+]1(CCC(C(N)=O)(c2ccccc2)c2ccccc2)CCCCC1 | -52.6% [at 28.3 µM] (inactive) | –
2 | NP(N)(=O)NC(=O)c1ccc(F)cc1 | -6.64% [at 28.3 µM] (inactive) | –
3 | N[C@@H]1C[C@H]1c1ccccc1 | 3.26% [at 28.3 µM] (inactive) | –
4 | c1cc[c]([Hg][c]2ccccc2)cc1 | -2.18% (inactive) | –
5 | CO/C=C(/C(=O)OC)c1ccccc1Oc1cc(Oc2ccccc2C#N)ncn1 | -11.9% (inactive) | –
6 | CC(C)CC(C)N (stereo not given) | -5.9% (inactive) | –
7 | CC(=O)OCC1=C(C(=O)O)N2C(=O)[C@@H](N)[C@H]2SC1 | 7.63% [at 12.6 µM] (inactive) | –
8 | [Cl][Sn]([c]1ccccc1)([c]1ccccc1)[c]1ccccc1 | -4.75% [at 12.6 µM] (inactive) | –
9 | C#CC1(O)CCCCC1 | 1.28% (inactive) | –
10 | C=C(Cl)CSC(=S)N(CC)CC | -6.12% (inactive) | –
11 | CC(Oc1cccc(Cl)c1)C(=O)O (stereo not given) | 1.97% (inactive) | –
12 | COP(=O)(OC)O/C(=C/Cl)c1cc(Cl)c(Cl)cc1Cl | -4.21% (inactive) | –
13 | CC(C)(C)NCC(O)c1cc(Cl)c(N)c(C(F)(F)F)c1 (stereo not given) | -0.648% [at 28.3 µM] (inactive) | –
14 | CCCN(CCC)c1c([N+](=O)[O-])cc(S(C)(=O)=O)cc1[N+](=O)[O-] | – | 10.6 µM (active)
15 | O=C(N[C@H]1CN2CCC1CC2)c1ccc2c(c1)OCCO2 | -35.9% (inactive) | –
16 | CCCSP(=S)(OCC)Oc1ccc(SC)cc1 (stereo not given) | -9% (inactive) | –
17 | CC(C)[C@@H](C(=O)O[C@@H](C#N)c1cccc(Oc2ccccc2)c1)c1ccc(Cl)cc1 | – | inactive
18 | CC(C)C[C@H](NC(=O)CNC(=O)[C@H](Cc1ccc(O)cc1)NC(=O)[C@H](CO)NC(=O)[C@H](Cc1c[nH]c2ccccc12)NC(=O)[C@H](Cc1cnc[nH]1)NC(=O)[C@@H]1CCC(=O)N1)C(=O)N[C@@H](CCCN=C(N)N)C(=O)N1CCC[C@H]1C(=O)NCC(N)=O (stereo in doubt) | 16.6% [at 28.3 µM] (inactive) | –
19 | COC(C)(C)CCC[C@H](C)C/C=C/C(C)=C/C(=O)OC(C)C | -6.85% (inactive) | –
20 | CC1(C)C(C(=O)OC(C#N)c2cccc(Oc3ccccc3)c2)C1(C)C (stereo not given) | – | inactive

Row | SMILES | activity, negative = inhibition | Potency
21 | NC(=S)C(N)=S | 16.5% (inactive) | –
22 | CCC(OC(C)=O)C(CC(C)NC)(c1ccccc1)c1ccccc1 (stereo not given) | -10.5% (inactive) | –
23 | CNN | -15.3% (inactive) | –
24 | CC(C)=CC1C(C(=O)OC(C#N)c2cccc(Oc3ccccc3)c2)C1(C)C (stereo not given) | -6.28% (inactive) | –
25 | CCOP(=O)(Sc1ccccc1)Sc1ccccc1 | 15.4% (inactive) | –
26 | FC(F)(F)c1cccc(C2=CCN(CCc3ccc4ccccc4c3)CC2)c1 | -0.24% [at 28.3 µM] (inactive) | –
27 | COc1cc(C[C@@H](C)N)c(OC)cc1C | 11.9% (inactive) | –
28 | CCOP(=O)(N=C1SCCS1)OCC | -6.38% (inactive) | –
29 | Oc1c(Cl)cccc1Cl | 10.7% (inactive) | –
30 | Oc1ccccc1Br | -2.53% (inactive) | –
31 | O=C(CBr)OCc1ccccc1 | 6.19% (inactive) | –
32 | NC(=O)CC[C@@H]1NC(=O)[C@H](Cc2ccccc2)NC(=O)[C@H](Cc2ccc(O)cc2)NC(=O)CCSSC[C@@H](C(=O)N2CCC[C@H]2C(=O)N[C@@H](CCCN=C(N)N)C(=O)NCC(N)=O)NC(=O)[C@H](CC(N)=O)NC1=O | 12.7% [at 28.3 µM] (inactive) | –
33 | N#CC(Br)(Br)C(N)=O | – | 0.0047 µM (active)
34 | CCC[N+](CCC)(CCC)CCC | -8.58% (inactive) | –
35 | CC(Cc1ccccc1)NCc1ccccc1Cl (stereo not given) | 3.01% [at 28.3 µM] (inactive) | –
36 | O=C(CBr)Nc1ccc(Cl)cc1C(=O)c1ccccc1F | 0.415% [at 28.3 µM] (inactive) | –
37 | CN(C)C(=S)[S-].CN(C)C(=S)[S-].[Cu+2] | -2.33% [at 12.6 µM] (inactive) | –
38 | CC(Cc1ccccc1)N(C)Cc1ccco1 (stereo not given) | -0.178% [at 28.3 µM] (inactive) | –
39 | C[C@H]1[C@@H]2Cc3ccc(O)cc3[C@@]1(C)CCN2C | 22.4% [at 160 µM] (inactive) | –
40 | CC(=O)[O-].CC(=O)[O-].O.O.[Cd+2] | 9.02% (inactive) | –
